From PubChem BioAssay (NCATS)
Records with an inconclusive call do not appear. Active and inactive are the calls of the source. Calls come from the whole dose curve; as a rule, active = well fitted curve in the direction sought with a large enough effect; inconclusive = small, poorly fitted or top-dose-only effect, or another doubt; inactive = no such curve, though single readings can be large; an effect the other way counts as inactive or inconclusive.

Assays:
[1] = qHTS of pediatric cancer cell lines to identify multiple opportunities for drug repurposing: Primary screen for SK-N-SH cells (AID 1347098); note: nearly all actives have a fitted effect of over 65% in size
Outline: (§1)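 Cells (500-1,000/well) rested 5 h, then received compounds for 48 h; metabolically active cells were measured by CellTiter-Glo luminescence. Final concentrations spanned up to 46 µM (MIPE, 11-point) or 0.59 nM-46 µM (NPC, 8-point) in primary screens, 11-point in follow-ups.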

[2] = qHTS of pediatric cancer cell lines to identify multiple opportunities for drug repurposing: Primary screen for LAN-5 cells (AID 1347100)
Outline: as §1

[3] = qHTS of pediatric cancer cell lines to identify multiple opportunities for drug repurposing: Primary screen for Rh18 cells (AID 1347102); note: nearly all actives have a fitted effect of over 65% in size
Outline: as §1

[4] = qHTS of pediatric cancer cell lines to identify multiple opportunities for drug repurposing: Primary screen for OHS-50 cells (AID 1347103); note: nearly all actives have a fitted effect of over 40% in size
Outline: as §1

[5] = qHTS of pediatric cancer cell lines to identify multiple opportunities for drug repurposing: Primary screen for MG 63 (6-TG R) cells (AID 1347105); note: nearly all actives have a fitted effect of over 50% in size
Outline: (§2)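 Cells seeded at 500-1,000 cells/well in growth media, rested 5 hours at 37 degrees C, 5% CO2, then dosed; MIPE compounds at 11-point (from 0.78 nM) and NPC at 8-point (from 0.59 nM) final concentrations. Viability by CellTiter-Glo luminescence after 48 hours.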

[6] = qHTS of pediatric cancer cell lines to identify multiple opportunities for drug repurposing: Primary screen for Rh30 cells (AID 1347107); note: nearly all actives have a fitted effect of over 75% in size
Outline: as §1

[7] = qHTS of pediatric cancer cell lines to identify multiple opportunities for drug repurposing: Primary screen for RD cells (AID 1347104); note: nearly all actives have a fitted effect of over 55% in size
Outline: as §2

[8] = qHTS of pediatric cancer cell lines to identify multiple opportunities for drug repurposing: Primary screen for control Hh wild type fibroblast cells (AID 1347106); note: nearly all actives have a fitted effect of over 55% in size
Outline: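 Cells (500-1,000/well) in growth media were settled 5 h at 37 degrees C, then given compounds for 48 h. Viability was read as CellTiter-Glo luminescence. Primary runs used MIPE at 11 points (0.78 nM-46 µM) and NPC at 8 points (0.59 nM-46 µM); follow-ups used 11 points.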

[9] = qHTS of pediatric cancer cell lines to identify multiple opportunities for drug repurposing: Primary screen for BT-12 cells (AID 1347101); note: nearly all actives have a fitted effect of over 25% in size
Outline: as §1

[10] = qHTS of pediatric cancer cell lines to identify multiple opportunities for drug repurposing: Primary screen for NB1643 cells (AID 1347099); note: nearly all actives have a fitted effect of over 50% in size
Outline: as §2

Measured: Potency
Potency is the fitted concentration of half-maximal effect.

CC(C)n1c(C=C[C@H](O)C[C@H](O)CC(=O)O)c(-c2ccc(F)cc2)c2ccccc21
active: [1] 6.81 µM | [3] 5.9 µM | [4] 4.32 µM | [5] 1.48 µM
inactive: [2] | [6]

C[C@@]1(c2cc(-c3cncnc3)c(F)cc2F)CCSC(N)=N1
active: [1] 12.1 µM | [2] 3.72 µM | [4] 2.73 µM | [7] 2.09 µM
inactive: [3] | [5] | [6]

C[C@H]1COC2=C1C(=O)C(=O)c1c2ccc2c1CCCC2(C)C
not listed: [9] | [10]
inactive: all other assays above

NC(=O)c1nnn(Cc2cc(Cl)c(C(=O)c3ccc(Cl)cc3)c(Cl)c2)c1N
active: [1] 30.4 µM | [2] 20.9 µM | [4] 21.7 µM
inactive: [5] | [8]

COc1cc2nccc(Oc3ccc(NC(=O)Nc4ccc(F)cc4F)c(F)c3)c2cc1OC
inactive: [1] | [9] | [8]
active: [2] 0.833 µM | [4] 1.53 µM | [5] 9.35 µM

CC(=O)NCCC(=O)N[C@@H](CCC(N)=O)C(=O)N[C@@H](CO)C(=O)N[C@@H](CCC(N)=O)C(=O)N[C@@H](CCC(N)=O)C(=O)N[C@H](C(=O)N[C@@H](Cc1ccccc1)C(=O)N[C@]1(C)CCCCCCC=CCCC[C@@](C)(C(=O)N[C@@H](CCC(N)=O)C(=O)N[C@@H](CC(N)=O)C(N)=O)NC(=O)[C@H](CC(C)C)NC(=O)[C@H](CC(C)C)NC(=O)[C@@H](CCCNC(=N)N)NC(=O)[C@H](Cc2c[nH]c3ccccc23)NC(=O)[C@H](CC(C)C)NC(=O)[C@H](CC(N)=O)NC1=O)[C@H](C)O
inactive: [1] | [3] | [4] | [5]

CCCCn1c(=O)n(Cc2ccccc2F)c(=O)c2[nH]c(Cc3ccc(NC(C)=O)cc3)nc21
active: [1] 27.1 µM | [5] 18.7 µM
inactive: [2] | [3] | [8]

C[C@@H](N)c1ccc(C(=O)Nc2ccnc3[nH]ccc23)cc1
active: [1] 21.5 µM | [2] 16.6 µM
inactive: [5] | [8] | [6]

COc1ccc2ccc(=O)oc2c1CC=C(C)C
inactive: [1] | [8] | [6]
active: [2] 29.6 µM | [9] 24.3 µM

O=C(O)c1nc(=O)[nH]c(=O)[nH]1
not listed: [7] | [9] | [10]
inactive: all other assays above

CCOC(=O)[C@H]1O[C@H]1C(=O)N[C@@H](CC(C)C)C(=O)NCCC(C)C
inactive: [1] | [3] | [4] | [5] | [8]

COC(=O)Nc1ccc(-c2nc(N3CCOCC3)c3cnn(C4CCN(C(=O)OC)CC4)c3n2)cc1
inactive: [6]
active: [1] 0.0192 µM | [9] 0.611 µM | [3] 6.62 µM | [4] 0.432 µM | [7] 1.66 µM | [5] 0.469 µM | [8] 0.0209 µM

CN1C(=O)C[C@H](C(=O)N[C@@H](Cc2cnc[nH]2)C(=O)N2CCC[C@@H]2C(N)=O)NC1=O
active: [2] 20.9 µM
not listed: [7] | [9] | [10]
inactive: all other assays above

COc1cc2nccc(Oc3ccc(NC(=O)Nc4cc(C)on4)c(Cl)c3)c2cc1OC
active: [1] 19.2 µM | [2] 10.5 µM | [3] 18.7 µM | [7] 33.2 µM

Cc1ccc(C(=O)N(CCCN)[C@@H](c2nc3cc(Cl)ccc3c(=O)n2Cc2ccccc2)C(C)C)cc1
active: [2] 0.001 µM | [9] 0.001 µM | [4] 0.001 µM
inactive: [1] | [8] | [6]

CN(C)N=Nc1nc[nH]c1C(N)=O
inactive: [1] | [3] | [7] | [5] | [8]

CC(C)N(CCCNC(=O)Nc1ccc(C(C)(C)C)cc1)C[C@H]1O[C@@H](n2cc(Br)c3c(N)ncnc32)[C@H](O)[C@H]1O
active: [1] 24.1 µM | [2] 23.5 µM | [3] 20.9 µM | [4] 24.3 µM | [7] 29.6 µM

CCCCC[C@H](O)C=C[C@H]1[C@H](O)CC(=O)[C@H]1CC=CCCCC(=O)O
inactive: [1] | [3] | [7] | [5] | [6]

CCCCCOC(=O)Nc1nc(=O)n([C@@H]2O[C@H](C)[C@@H](O)C2O)cc1F (stereo partly specified)
not listed: [5] | [9] | [10]
inactive: all other assays above

OC1CCC(Nc2ncc3nc(Nc4c(F)cc(F)cc4F)n([C@@H]4CCOC4)c3n2)CC1 (stereo partly specified)
inactive: [1] | [9] | [3] | [5] | [8]

Cc1c(C(=O)Nc2ccc(N3C[C@@H](C)O[C@@H](C)C3)nc2)cccc1-c1ccc(OC(F)(F)F)cc1
active: [1] 3.41 µM | [9] 13.7 µM | [4] 19.3 µM | [5] 23.5 µM

CC(C)(CO)[C@@H](O)C(=O)NCCC(=O)O
not listed: [9] | [10]
inactive: all other assays above

CCC(c1ccc(O)cc1)C(CC)c1ccc(O)cc1 (stereo unspecified)
inactive: [1] | [2] | [8] | [6]

O=c1[nH]c(=O)n([C@H]2C[C@@H](O)[C@@H](CO)O2)cc1C(F)(F)F
active: [9] 10.9 µM | [4] 17.2 µM
inactive: [1] | [3] | [5] | [8] | [6]

C#CCN(C)CC1=Cc2ccccc2Oc2ccccc21
inactive: [1] | [2] | [9] | [3] | [8]

N=C1SC(=Cc2ccc(-c3ccc4c(c3)C(=O)NC4=O)o2)C(=O)N1c1ccc(Br)cc1
not listed: [2] | [4] | [10]
inactive: all other assays above

Cc1cc(OCCCS(C)(=O)=O)cc(C)c1-c1cccc(COc2ccc3c(c2)OC[C@H]3CC(=O)O)c1
inactive: [1] | [3] | [5] | [8]

COc1nc(C)cnc1NS(=O)(=O)c1cccnc1-c1ccc(-c2nnco2)cc1
not listed: [1] | [8]
inactive: all other assays above

CNC(=O)c1c(-c2ccc(F)cc2)oc2cc(N(CCO)S(C)(=O)=O)c(C3CC3)cc12
active: [1] 30.4 µM | [7] 29.6 µM
inactive: [6]

CN(C)S(=O)(=O)c1ccc2c(c1)C(=Cc1cc3c([nH]1)CCCC3)C(=O)N2
active: [1] 3.83 µM
inactive: [5]

O=C(O)CCC=CCC[C@@H]1[C@H](N2CCCCC2)[C@@H](O)C[C@@H]1OCc1ccc(-c2ccccc2)cc1
active: [10] 5.9 µM
inactive: [2] | [9] | [3] | [5] | [8]

CN[C@@H]1[C@@H](O)[C@@H](O[C@@H]2[C@@H](O)[C@H](O[C@H]3O[C@H](CN)[C@@H](O)[C@H](O)[C@@H]3O)[C@@H](N)C[C@@H]2NC(=O)[C@@H](O)CN)OC[C@]1(C)O
not listed: [1] | [8]
inactive: all other assays above

CCCCC[C@H](O)C=C[C@H]1[C@H](O)CC(=O)[C@H]1CCCCCCC(=O)O
inactive: [1] | [5] | [8] | [6]

COc1ccnc(CS(=O)c2nc3ccc(OC(F)F)cc3[nH]2)c1OC (stereo unspecified)
not listed: [1]
inactive: all other assays above

CC(C)(C)c1[nH]cnc1C=c1[nH]c(=O)c(=Cc2ccccc2)[nH]c1=O
active: [10] 48.1 µM | [2] 0.001 µM | [9] 0.0111 µM | [4] 35.2 µM | [7] 34 µM
inactive: [8]

CC1CCN(c2cc(N3CCN(C)CC3)ccc2NC(=O)c2cc(C#N)c[nH]2)CC1
not listed: [1] | [4] | [7]
inactive: all other assays above

C[C@H]1[C@H](O)O[C@@H]2O[C@@]3(C)CC[C@@H]4[C@H](C)CC[C@@H]1[C@@]24OO3
active: [10] 5.9 µM | [2] 6.62 µM | [9] 1.53 µM | [4] 1.37 µM | [7] 1.87 µM | [5] 23.5 µM
inactive: [8] | [6]

CN1c2ccccc2C(=O)N2CCc3c([nH]c4ccccc34)C21 (stereo unspecified)
active: [10] 13.2 µM
not listed: [1] | [7] | [8]
inactive: all other assays above

CC1(C)[C@H]2CC[C@]3(C)[C@@H](C(=O)C=C4[C@@H]5C[C@@](C)(C(=O)O)CC[C@]5(C)CC[C@]43C)[C@@]2(C)CC[C@@H]1O
not listed: [1] | [4]
inactive: all other assays above

Cc1cnc(Nc2cccc(CN3CCOCC3)c2)nc1Nc1cccc(S(=O)(=O)NC(C)(C)C)c1
active: [10] 8.33 µM | [2] 1.48 µM | [9] 13.7 µM | [3] 8.33 µM | [7] 13.2 µM | [5] 7.43 µM | [6] 8.33 µM

Nc1ccc(-c2ccc3ncc4ccc(=O)n(-c5cccc(C(F)(F)F)c5)c4c3c2)cn1
active: [10] 0.418 µM | [2] 0.0296 µM | [9] 3.43 µM | [3] 0.148 µM | [4] 0.0069 µM | [7] 0.235 µM | [5] 0.0009 µM | [6] 1.66 µM

Cc1ccc(NC(=O)c2ccc(CN3CCN(C)CC3)cc2)cc1Nc1nc(-c2cccnc2)cs1
active: [2] 18.7 µM | [9] 21.7 µM | [4] 21.7 µM | [7] 18.7 µM
inactive: [10] | [5] | [8] | [6]

CNC(=O)c1cc(COc2nnc(Nc3ccc(Cl)cc3)c3ccoc23)ccn1
active: [4] 21.7 µM | [5] 23.5 µM
inactive: [1] | [8]

N[C@@H](CC(=O)N1CCn2c(nnc2C(F)(F)F)C1)Cc1cc(F)c(F)cc1F
active: [10] 11.8 µM
not listed: [1] | [4] | [8]
inactive: all other assays above

C=CC(=O)Nc1cccc(Sc2nc(Nc3ccc(N4CCN(C)CC4)cc3)ncc2Cl)c1
inactive: [8]
active: [1] 27.1 µM
